This is an account of results in PubChem BioAssay (Tox21).

Records with an inconclusive call do not appear. Values without a mark were called inactive. The source made the active and inactive calls. Unless noted, calls come from the whole dose curve; as a rule, active = well fitted curve in the direction sought with a large enough effect in the repeat runs; inconclusive = weak or mixed curves; inactive = no such curve, though single readings can be large; an effect the other way counts as inactive or inconclusive.

A short description of experiment [1]: qHTS assay to identify small molecule antagonists of the retinoid acid receptor (RAR) signaling pathway - cell viability counter screen (AID 1159551). Note: nearly all actives have a fitted effect of over 35% in size. The procedure, abridged: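 Viability of C3RL4 cells is quantified from ATP by luminescence after 6 h treatment at 37 C with compounds and 1 uM retinol.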
The nature of experiment [2]: qHTS assay to identify small molecule antagonists of the retinoic acid receptor (RAR) signaling pathway (AID 1159552; note: nearly all actives have a fitted effect of over 50% in size). The procedure, abridged:
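Cells of the C3RL4 line were seeded, incubated overnight, then dosed with compounds in DMSO followed immediately by retinol (1 uM final). Six hours later luciferase detection reagent went in; signal was measured after 30 min at RT.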

A short description of experiment [3]: qHTS assay to identify small molecule agonists of the retinoic acid receptor (RAR) signaling pathway (AID 1159553). Note: potency is the fitted concentration of half-maximal effect. Put shortly:
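Compounds dissolved in DMSO were pinned onto C3RL4 cells seeded the previous day, and plates were held 6 hr at 37 C. RARE-driven luciferase output was then read by luminescence.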
A general note: In qHTS, concentration-response curves come from the screen itself.

Experiment [4] has as its target Luciferin 4-monooxygenase (Photinus pyralis) (UniProt P08659). Nature of the experiment: qHTS assay to identify small molecule inhibitors of firefly luciferase (AID 1224835). Note: nearly all actives have a fitted effect of over 25% in size. Note: potency is the fitted concentration of half-maximal effect. Put shortly: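 Biochemical qHTS: compounds run as interplate titrations against purified firefly enzyme, with D-luciferin and ATP each at its KM concentration. Light output recorded by CCD imaging.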

A short description of experiment [5]: qHTS assay to identify small molecule agonists of the constitutive androstane receptor (CAR) signaling pathway - cell viability counter screen (AID 1224836). Note: series mostly up to about 92 µM; nearly all actives have a fitted effect of over 45% in size. The procedure, abridged:
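HepG2-CYP2B6-hCAR, 2500 cells/well, 4 h pre-incubation; cpd 15 conc + PK11195 0.75 uM final; 23 h, 37 C/5% CO2; CellTiter-Fluor, fluorescence.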

The nature of experiment [6]: qHTS assay to identify small molecule antagonists of the constitutive androstane receptor (CAR) signaling pathway - cell viability counter screen (AID 1224837). Note: series mostly up to about 92 µM; nearly all actives have a fitted effect of over 45% in size. Put shortly:
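In quantitative HTS format, compounds at 15 concentrations were applied to HepG2 cells double-transfected with hCAR and CYP2B6-2.2kb under 50 nM CITCO stimulation; live-cell protease activity was read after 23 hr via CellTiter-Fluor.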

Experiment [7] concerns the target Nuclear receptor subfamily 1 group I member 3 (Homo sapiens) (UniProt Q14994). Nature of the experiment: qHTS assay to identify small molecule antagonists of the constitutive androstane receptor (CAR) signaling pathway (AID 1224838). Note: nearly all actives have a fitted effect of over 40% in size. The procedure, abridged: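 CITCO-stimulated (50 nM final) HepG2 cells stably transfected with hCAR and CYP2B6-2.2kb luciferase were exposed to compounds at 15 concentrations for 24 h at 37 C/5% CO2. A luciferase reagent was added and luminescence recorded after 30 min.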

The target is the same in experiment [8]. Nature of the experiment: qHTS assay to identify small molecule agonists of the constitutive androstane receptor (CAR) signaling pathway (AID 1224839). Note: nearly all actives have a fitted effect of over 15% in size. Note: potency is the fitted concentration of half-maximal effect. The procedure, abridged: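 HepG2-CYP2B6-hCAR cells, 2500/well, 4 h pre-incubation; compounds 15 conc.; PK11195 0.75 uM final; 24 h, 37 C/5% CO2; ONE-Glo luciferase read.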
Experiment [9] in a line: qHTS assay to identify small molecule antagonists of the estrogen related receptor signaling pathway with the pleiotropic PPARgamma coactivator (PGC) from Tox21 10K library - cell viability counter screen (AID 1224840; active = well fitted cell-killing curve with a large enough effect in the repeat runs, not every such curve was filed as active; note: nearly all actives have a fitted effect of over 40% in size). The procedure, abridged:
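Viability counter screen, PGC/ERR cells: 17.5 h compound exposure at 37 C, CellTiter-Fluor fluorescence endpoint.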

Experiment [10] deals with Thyrotropin receptor (Homo sapiens) (UniProt P16473). Nature of the experiment: qHTS assay to identify small molecule agonists of the thyroid stimulating hormone receptor (TSHR) signaling pathway (AID 1224843; calls by dose curve; note: nearly all actives have a fitted effect of over 45% in size). The procedure, abridged:
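Agonist-mode screen: TSHR HEK293 cells received test chemicals for half an hour at room temperature, then HTRF cAMP detection reagents for one hour prior to fluorescence measurement. Each chemical ran as a 15-concentration series, triplicated.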

A short description of experiment [11]: qHTS assay to identify small molecule agonists of the RXR signaling pathway - cell viability counter screen (AID 1159529).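 Note: HEK 293T cells carrying an RXR-alpha UAS beta-lactamase reporter; series mostly up to about 77 µM; nearly all actives have a fitted effect of over 50% in size.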 The procedure, abridged:
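HEK 293T RXRa-bla cells, 2% CS-FBS; 5 h settle; cpd 16 h 37 C, 5% CO2; CellTiter-Glo 30 min RT, luminescence. Tetraoctyl ammonium bromide as positive control.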

A short description of experiment [12]: qHTS assay to identify small molecule antagonists of the estrogen related receptor (ERR) signaling pathway from Tox21 library - cell viability counter screen (AID 1224834). Note: nearly all actives have a fitted effect of over 30% in size. Note: potency is the fitted concentration of half-maximal effect. Put shortly:
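In this quantitative HTS format, ERR cells receive compounds in DMSO and are incubated for 17.5 h at 37 C. Live-cell protease activity is then detected with CellTiter-Fluor.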

Experiment [13] in a line: qHTS assay to identify small molecule antagonists of the estrogen related receptor (ERR) signaling pathway - cell viability counter screen (AID 1224818). Note: series mostly up to about 46 µM. The procedure, abridged:
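Cytotoxicity check run alongside the ERR antagonist screen: cells exposed to test compounds 17.5 h at 37 C, viability taken as CellTiter-Fluor fluorescence intensity.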

A short description of experiment [14]: qHTS assay to identify small molecule antagonists of the estrogen related receptor signaling pathway with the pleiotropic PPARgamma coactivator (PGC) cell viability counter screen (AID 1224822; note: series mostly up to about 46 µM). Put shortly: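 Viable cell signal (CellTiter-Fluor, 30 min, 37 C/5% CO2) was measured in PGC/ERR cells after a 17.5 h compound incubation.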
Experiment [15] is described as follows: qHTS assay to identify small molecule antagonists of the estrogen related receptor signaling pathway with the pleiotropic PPARgamma coactivator (PGC) from Tox21 10K library (AID 1224841; call rule not given here; note: actives are mostly falling curves and most rising ones were filed inactive; nearly all actives have a fitted effect of over 50% in size; note: potency is the fitted concentration of half-maximal effect). Put shortly:
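In the PGC/ERR line, DMSO solutions of test chemicals are pin-delivered to 2,000 cells/well six hours after dispensing. Following eighteen hours' incubation, One-Glo reagent is added and luminescence recorded.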

Experiment [16] in a line: qHTS assay to identify small molecule agonists of the estrogen related receptor signaling pathway with the pleiotropic PPARgamma coactivator (PGC) from Tox21 10K library (AID 1224842). Note: nearly all actives have a fitted effect of over 15% in size. The procedure, abridged: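 PGC/ERR reporter cell line, 2,000 cells per well, incubated 6 h at 37 C before 23 nL compound in DMSO was added. After 18 h at 37 C, One-Glo luminescence read following 30 min at room temperature.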

Luciferin 4-monooxygenase (Photinus pyralis), sequence (P08659 whole entry, looked up): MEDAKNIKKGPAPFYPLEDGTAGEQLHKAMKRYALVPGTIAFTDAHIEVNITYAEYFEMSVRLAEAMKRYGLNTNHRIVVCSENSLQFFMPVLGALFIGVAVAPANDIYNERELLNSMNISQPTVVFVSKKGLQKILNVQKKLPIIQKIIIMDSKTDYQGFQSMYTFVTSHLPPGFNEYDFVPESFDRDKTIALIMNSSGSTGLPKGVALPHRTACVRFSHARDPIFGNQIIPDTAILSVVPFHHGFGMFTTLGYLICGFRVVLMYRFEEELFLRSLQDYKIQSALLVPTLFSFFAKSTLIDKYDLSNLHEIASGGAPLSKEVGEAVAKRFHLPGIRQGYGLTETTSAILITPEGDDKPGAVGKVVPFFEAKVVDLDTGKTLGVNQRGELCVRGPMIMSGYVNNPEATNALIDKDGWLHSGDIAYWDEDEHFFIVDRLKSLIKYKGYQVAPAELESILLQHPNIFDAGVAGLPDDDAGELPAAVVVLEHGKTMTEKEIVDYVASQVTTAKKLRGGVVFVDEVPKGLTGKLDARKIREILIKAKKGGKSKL
Thyrotropin receptor (Homo sapiens), sequence (P16473 whole entry, looked up): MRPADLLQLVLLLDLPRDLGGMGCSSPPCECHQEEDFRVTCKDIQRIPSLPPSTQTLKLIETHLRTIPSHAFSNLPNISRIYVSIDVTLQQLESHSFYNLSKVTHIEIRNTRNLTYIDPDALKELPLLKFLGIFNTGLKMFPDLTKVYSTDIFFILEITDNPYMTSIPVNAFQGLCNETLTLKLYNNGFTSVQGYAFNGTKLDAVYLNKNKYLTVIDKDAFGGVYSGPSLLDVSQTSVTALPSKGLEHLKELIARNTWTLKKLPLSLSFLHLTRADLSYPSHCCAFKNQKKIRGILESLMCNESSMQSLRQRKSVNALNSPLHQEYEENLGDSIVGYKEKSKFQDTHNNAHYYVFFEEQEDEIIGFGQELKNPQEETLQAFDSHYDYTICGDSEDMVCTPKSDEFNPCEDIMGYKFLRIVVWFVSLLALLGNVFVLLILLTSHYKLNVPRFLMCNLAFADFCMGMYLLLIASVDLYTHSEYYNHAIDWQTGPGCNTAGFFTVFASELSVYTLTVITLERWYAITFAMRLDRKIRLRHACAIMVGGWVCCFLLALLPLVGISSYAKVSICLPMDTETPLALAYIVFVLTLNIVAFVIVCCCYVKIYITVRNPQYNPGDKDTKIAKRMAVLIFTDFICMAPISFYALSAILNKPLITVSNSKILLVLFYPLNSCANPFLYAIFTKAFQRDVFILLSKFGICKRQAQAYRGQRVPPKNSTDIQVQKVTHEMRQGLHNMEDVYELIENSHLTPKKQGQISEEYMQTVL
Nuclear receptor subfamily 1 group I member 3 (Homo sapiens), sequence (Q14994 whole entry, looked up): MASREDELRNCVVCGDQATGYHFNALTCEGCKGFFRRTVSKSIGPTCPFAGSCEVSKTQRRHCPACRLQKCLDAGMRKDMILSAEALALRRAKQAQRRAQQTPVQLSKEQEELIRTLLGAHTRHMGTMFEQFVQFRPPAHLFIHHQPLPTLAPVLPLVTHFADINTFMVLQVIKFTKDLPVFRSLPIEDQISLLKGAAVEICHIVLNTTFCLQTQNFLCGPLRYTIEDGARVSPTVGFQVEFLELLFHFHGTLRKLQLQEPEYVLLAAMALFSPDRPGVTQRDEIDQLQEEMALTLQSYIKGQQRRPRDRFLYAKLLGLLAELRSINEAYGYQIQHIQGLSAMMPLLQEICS

As for `CCN(CC)CCOC(=O)C(Cc1cccc2ccccc12)CC1CCCO1` (stereo not given), the Potency entry in [1], in [2], in experiment [3], in [4], in experiment [5] and in [6] was “inactive” in each case. Also, the Potency entry in experiment [7], in [8], in experiment [9] and in [10] was “inactive” each time.
Consider `CN(C)CCN(Cc1ccccc1)c1ccccn1`, for which the Potency result in experiment [11], in [12], in [4], in experiment [5], in experiment [6] and in experiment [9] was “inactive” throughout. Further, the Potency result in experiment [10] was “inactive”.
With `CCCNCC(O)COc1ccccc1C(=O)CCc1ccccc1` (stereo not given), the Potency entry in [1], in experiment [5], in experiment [6], in experiment [7], in [8] and in experiment [9] was “inactive” in each case. The Potency entry in experiment [10] was “inactive”. The call in experiment [13] and in [14] was inactive.
Take `CC(=O)c1ccc2c(c1)N(CCCN(C)C)c1ccccc1S2`: the Potency result in [1], in experiment [3], in [4], in experiment [5], in [6] and in experiment [7] was “inactive” in each case. Besides, the Potency result in experiment [8], in [9] and in experiment [10] was “inactive” in each case. Besides, the call in [13] and in [14] was inactive.
`CC(C)(O)c1ccc(CNC(=O)c2cccnc2Oc2ccc(F)cc2)cc1`: the Potency entry in experiment [1], in [3], in experiment [12], in experiment [4], in experiment [5] and in experiment [6] was “inactive” throughout. In addition, the Potency result in [7], in experiment [9], in experiment [16] and in experiment [10] was “inactive” throughout. Moreover, the values for the Potency in experiment [8] and in experiment [15] were 27.3 µM (active) and 48.6 µM (active), respectively.
In the case of `C[C@@H]1C[C@H]2O[C@@]3(O[C@@H]2C(C)(C)O)[C@H](O)[C@@]2(C)[C@@H]4CC[C@H]5C(C)(C)[C@@H](O[C@@H]6OC[C@@H](O)[C@H](O)[C@H]6O)CC[C@@]56C[C@@]46CC[C@]2(C)[C@@H]13`, the Potency result in [1], in experiment [2], in [12], in [4], in experiment [5] and in experiment [6] was “inactive” throughout. Besides, the Potency result in experiment [7], in experiment [9], in [15], in experiment [16] and in experiment [10] was “inactive” in each case.
In the case of `CCCCCCCN`, the Potency entry in experiment [11], in [12], in experiment [4], in experiment [5], in [6] and in experiment [7] was “inactive” each time. The Potency entry in [8] and in experiment [9] was “inactive” throughout.
On to `O=C1[C@H]2CCCC[C@H]2C(=O)N1CCCCN1CCN(c2nsc3ccccc23)CC1`, for which the Potency result in [1], in experiment [2], in experiment [3], in [4], in experiment [5] and in [6] was “inactive” throughout. Moreover, the Potency entry in [7] and in experiment [16] was “inactive” in each case. Also, the Potency in [12] is 29.8 µM (active).
`CCOC(=O)C(O)c1ccccc1` (stereo not given): the Potency entry in experiment [1], in experiment [2], in [3], in [12], in [4] and in experiment [5] was “inactive” each time. Moreover, the Potency result in experiment [6], in experiment [7], in [8], in experiment [9], in [15] and in [16] was “inactive” each time. In addition, the Potency result in [10] is “inactive”.
For the molecule `O=C(O)C1(C(=O)Nc2ccc(Cl)cc2Cl)CC1`, the Potency entry in experiment [1], in experiment [12], in experiment [5], in experiment [6], in experiment [7] and in experiment [9] was “inactive” in each case. Further, the Potency result in experiment [10] is “inactive”. The results for the Potency in [3], in experiment [4] and in experiment [8] were 6.11 µM (active), 6.33 µM (active) and 13.7 µM (active), respectively.
